Here are results for 32 compounds from PubChem BioAssay (NCATS).

Inconclusive results are not listed. Values without a mark were called inactive. Activity calls are given as the source filed them. Calls come from the whole dose curve; as a rule, active = well fitted inhibition curve with a large enough effect; inconclusive = small, poorly fitted or top-dose-only effect; inactive = no such curve, though single readings can be large or run the other way.

In one assay the test system is Zika virus NS2B-NS3 protease (linked construct). Nature of the assay: Primary screen NINDS Rhodamine qHTS for Zika virus inhibitors (AID 1347160). For activity change, negative = inhibition: % is set by controls: 0 for no effect and ±100 for the full control effect. Note: nearly all actives have a fitted effect of over 55% in size. The settings on record: purified NS2B-NS3 protease, Rhodamine110 substrate fluorescence; series mostly up to 57.1 µM; activity change, negative = inhibition: at the top concentration. The method, boiled down: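 Each compound, titrated, sat 15 min with 25 nM linked protease before 1.5 microM Rhodamine110 substrate went in. Fluorescence gain over the next 15 min, in pH 8.0 Tris with Tween 20, gave Hill-fitted curves.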
In general terms: qHTS replaces the single test concentration by a dilution series.
With `Cc1ccc(CN2CCNCC2)cc1NC(=O)CNc1ccc(F)c(F)c1`, the “activity change, negative = inhibition” value was 152%. Consider `COc1cc(C(=O)N2CCC(N3CCN(C)CC3)CC2)ccc1Nc1ncc2c(n1)N(C)c1ccccc1C(=O)N2C`, for which the “activity change, negative = inhibition” value is 11.9%.

On to `O=C(c1cncc(Br)c1)N1CCC(N2CCCC2)CC1`, for which the “activity change, negative = inhibition” value is 10.2%. Turning to `C=CC(=O)Nc1cccc(Oc2nc(Nc3ccc(N4CCN(C)CC4)cc3)ncc2Cl)c1`, the “activity change, negative = inhibition” value is 61.3%.

Regarding `OCc1ccc(-c2ccc(-c3ccc(CO)s3)o2)s1`, the “activity change, negative = inhibition” value was 38.9% [at 33.1 µM]. As to `CN1CCC(CNc2ccc3ncc(-c4cccc(OC(F)(F)F)c4)n3n2)CC1`, the “activity change, negative = inhibition” value was 17.3%.

Turning to `C[C@@H]1COC(Nc2ccc3ncnc(Nc4ccc(OCc5nccs5)c(Cl)c4)c3c2)=N1`, the “activity change, negative = inhibition” value was -9.13%.

Regarding `O=C1CCC[C@@H]2[C@H]3CCC[N+]4([O-])CCC[C@@H](CN12)[C@@H]34` (stereo not given in full), the “activity change, negative = inhibition” value is 21%. Regarding `Cc1cn(-c2cc(NC(=O)c3ccc(C)c(Nc4nccc(-c5cccnc5)n4)c3)cc(C(F)(F)F)c2)cn1`, the “activity change, negative = inhibition” value was -6.93%. For the compound `Clc1ccc2ncc(-c3cccc(NC4CNC4)n3)n2c1`, the “activity change, negative = inhibition” value was 1.32%. With `COCCOc1ccc2c(c1)ncn2-c1ccc2cccc(N3CCC(N)CC3)c2n1`, the compound was classed as inactive.

For `Nc1nc(Nc2ccc(S(N)(=O)=O)cc2)nn1C(=O)c1c(F)cccc1F`, the call was inactive. In the case of `C1Cc2[nH]nc(-c3nn[nH]n3)c2C1`, the “activity change, negative = inhibition” value was 23.9%. In the case of `O=C(O)CCCc1c[nH]c2ccccc12`, the “activity change, negative = inhibition” value is 28.2%. Regarding `CNC(=O)c1ccc(N2C(=S)N(c3cnc(C#N)c(C(F)(F)F)c3)C(=O)C23CCC3)cc1F`, the “activity change, negative = inhibition” value is -7.87%. Consider `CN(C)CC(C)(C)CNc1nn2c(-c3ccccc3)nnc2cc1C1CCC1`, for which the “activity change, negative = inhibition” value was 16.9%. Turning to `c1nc2nc(Nc3ccc(N4CCOCC4)cc3)nc(NC3CCCCC3)c2[nH]1`, the “activity change, negative = inhibition” value is 34.9% [at 33.1 µM].

Turning to `Cc1cn2cc(C(=O)N(C)CCO)cc(N[C@@H]3CCOc4cccc(C)c43)c2n1`, the compound was called inactive.

Tested on in a further assay: not listed separately
The experiment in a line: qHTS to identify inhibitors of the type 1 interferon - major histocompatibility complex class I in skeletal muscle: primary screen against the NCATS Mechanism Interrogation Plate v5.0 (MIPE) Libary (AID 1347411).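 For activity change, negative = inhibition: plate controls were vehicle for no effect and reference inhibitor for full effect.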 Note: nearly all actives have a fitted effect of over 65% in size. Note: potency is the fitted concentration of half-maximal effect. The settings on record: iHSKM cells + IFN-b, HiBiT-tagged MHC-I luminescence, 24 h; series mostly up to 45.8 µM; activity change, negative = inhibition: at the top concentration. The method, boiled down:
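HLA-B HiBit myoblasts, dexamethasone-free medium + 4 ng/ml IFN-b, 24 h compound, 11-pt 1:3 from 46 uM final. Readout: Nano-Glo HiBiT lytic luminescence after 10 min lysis, RT.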
For the compound `NC(=O)c1cccc2cn(-c3ccc([C@@H]4CCCNC4)cc3)nc12`, the “activity change, negative = inhibition” value is -23.8%.

For the compound `COc1cc(-c2nn(C3CCC(N4CCN(C(C)=O)CC4)CC3)c3ncnc(N)c23)ccc1NC(=O)c1cc2ccccc2n1C` (stereo not given), the “activity change, negative = inhibition” value is -7.94%.

As to `C[C@@H](Oc1cc(-c2cnn(C3CCNCC3)c2)cnc1N)c1c(Cl)ccc(F)c1Cl`, the Potency was 14.7 µM (active). For `O=C(c1ccc(Nc2nccc(-c3cc4ccccc4s3)n2)cc1)N1CCC(N2CCCC2)CC1`, the Potency was 5.23 µM (active). For `Cc1c(Cn2c(C)nc3c(C(=O)O)cc(N4CCOCC4)cc32)cccc1C(F)(F)F`, the “activity change, negative = inhibition” value is -17.1%. On to `CN1CCN(Cc2ccc(NC(=O)Nc3ccc(Oc4cc(NC(=O)C5CC5)ncn4)cc3)cc2C(F)(F)F)CC1`, for which the Potency is 0.415 µM (active). With `C=CCn1c(=O)c2cnc(Nc3ccc(N4CCN(C)CC4)cc3)nc2n1-c1cccc(C(C)(C)O)n1`, the “activity change, negative = inhibition” value was -22.3%. Regarding `CNc1nccc(-c2cccnc2Oc2cc(C(=O)Nc3cccc(C(F)(F)F)c3)ccc2C)n1`, the Potency was 5.87 µM (active).

In the case of `O=C(Nc1cn[nH]c1-c1nc2ccc(CN3CCOCC3)cc2[nH]1)NC1CC1`, the Potency was 3.3 µM (active). In the case of `Cc1ccc(C(N)=O)cc1Nc1nccc(-c2cn(C(C)C)c3cnccc23)n1`, the Potency was 8.29 µM (active).

Turning to `CCc1cc2c(cc1N1CCC(N3CCOCC3)CC1)C(C)(C)c1[nH]c3cc(C#N)ccc3c1C2=O`, the “activity change, negative = inhibition” value was -18.9% [at 15.5 µM]. With `Cn1c(CNc2ccc(C(=N)N)cc2)nc2cc(C(=O)N(CCC(=O)O)c3ccccn3)ccc21`, the activity change, negative = inhibition was 5.59% [at 0.314 µM]. Consider `CC[C@@H]1C(=O)N(C)c2cnc(Nc3ccc(C(=O)NC4CCC(N5CCN(CC6CC6)CC5)CC4)cc3OC)nc2N1C(C)C` (stereo not given in full), for which the Potency was 6.58 µM (active). Regarding `Cc1ccc(C(=O)Nc2ccc(CN3CCN(C)CC3)c(C(F)(F)F)c2)cc1C#Cc1cnc2cccnn12`, the Potency is 4.15 µM (active). As for `Cc1ccc(CN2CCNCC2)cc1NC(=O)CNc1ccc(F)c(F)c1`, the “activity change, negative = inhibition” value is 12.2%. For `COc1cc(C(=O)N2CCC(N3CCN(C)CC3)CC2)ccc1Nc1ncc2c(n1)N(C)c1ccccc1C(=O)N2C`, the Potency is 23.4 µM (active). Turning to `O=C(c1cncc(Br)c1)N1CCC(N2CCCC2)CC1`, the “activity change, negative = inhibition” value is -17.7%.

On to `C=CC(=O)Nc1cccc(Oc2nc(Nc3ccc(N4CCN(C)CC4)cc3)ncc2Cl)c1`, for which the Potency was 16.5 µM (active). On to `OCc1ccc(-c2ccc(-c3ccc(CO)s3)o2)s1`, for which the Potency is 33 µM (active). For `CN1CCC(CNc2ccc3ncc(-c4cccc(OC(F)(F)F)c4)n3n2)CC1`, the Potency was 14.7 µM (active). For the compound `C[C@@H]1COC(Nc2ccc3ncnc(Nc4ccc(OCc5nccs5)c(Cl)c4)c3c2)=N1`, the Potency was 16.5 µM (active).

As to `O=C1CCC[C@@H]2[C@H]3CCC[N+]4([O-])CCC[C@@H](CN12)[C@@H]34` (stereo not given in full), the “activity change, negative = inhibition” value is -1.85%. On the same count and under the same terms, in the case of `Cc1cn(-c2cc(NC(=O)c3ccc(C)c(Nc4nccc(-c5cccnc5)n4)c3)cc(C(F)(F)F)c2)cn1` it was -15.4%. Consider `Clc1ccc2ncc(-c3cccc(NC4CNC4)n3)n2c1`, for which the “activity change, negative = inhibition” value is -2.29%.

Turning to `COCCOc1ccc2c(c1)ncn2-c1ccc2cccc(N3CCC(N)CC3)c2n1`, the Potency was 1.86 µM (active). As for `Nc1nc(Nc2ccc(S(N)(=O)=O)cc2)nn1C(=O)c1c(F)cccc1F`, the Potency was 4.15 µM (active). Consider `C1Cc2[nH]nc(-c3nn[nH]n3)c2C1`, for which the “activity change, negative = inhibition” value is 15%. Regarding `O=C(O)CCCc1c[nH]c2ccccc12`, the “activity change, negative = inhibition” value is -8.85%.

For `CNC(=O)c1ccc(N2C(=S)N(c3cnc(C#N)c(C(F)(F)F)c3)C(=O)C23CCC3)cc1F`, the “activity change, negative = inhibition” value was -26.2%.

Regarding `CN(C)CC(C)(C)CNc1nn2c(-c3ccccc3)nnc2cc1C1CCC1`, the “activity change, negative = inhibition” value was 1.6%.

`c1nc2nc(Nc3ccc(N4CCOCC4)cc3)nc(NC3CCCCC3)c2[nH]1`: the Potency was 2.94 µM (active). `Cc1cn2cc(C(=O)N(C)CCO)cc(N[C@@H]3CCOc4cccc(C)c43)c2n1`: the “activity change, negative = inhibition” value is -4.02%.
